Assay outcomes as filed in PubChem.
Sampled rows, rich in hits. Any-hit rate of the full collection: about 2.6%.
PABP polyA inh = blocks human PABP binding to poly(A) RNA. P11940. fluorescence polarization. calls only at 35 µM. 1% of 290,000 active. AID 2014;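 also: calls also rest on retests at 20 µM and on dose response follow-up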
AI-2 QS mod = Vibrio harveyi AI-2 quorum sensing modulation. activity change, % at 7.5 µM. Vibrio harveyi JMH597 AI-2 luminescence/OD600 ratio, 9 h; hits give low values; strain lacks LuxN and CqsS sensors; 0 = neutral-control median. 0.4% of 300,000 active; in the data active = activity change below about -75%, passing the limit was not always enough; inconclusive = no clear call, values can overlap the other calls;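 also: luminescence divided by OD600 gain over 9 h not by final OD600 alone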
eIF4H inh = inhibitors of RNA binding by human eIF4H; eIF4H fluorescence polarization binding assay; inhibition, % at 35 µM; 0.94% of 290,000 active; AID 2012;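 also: calls also rest on retests at 20 µM and on dose response follow-up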
PHOSPHO1 block = blocks human PHOSPHO1 phosphatase activity; 1.1% of 290,000 active; inhibition, % at 13.3 µM; Q8TCT1; recombinant PHOSPHO1, absorbance phosphatase assay; in the data active = inhibition above about 60%
Target sequence (Q8TCT1 whole entry, looked up): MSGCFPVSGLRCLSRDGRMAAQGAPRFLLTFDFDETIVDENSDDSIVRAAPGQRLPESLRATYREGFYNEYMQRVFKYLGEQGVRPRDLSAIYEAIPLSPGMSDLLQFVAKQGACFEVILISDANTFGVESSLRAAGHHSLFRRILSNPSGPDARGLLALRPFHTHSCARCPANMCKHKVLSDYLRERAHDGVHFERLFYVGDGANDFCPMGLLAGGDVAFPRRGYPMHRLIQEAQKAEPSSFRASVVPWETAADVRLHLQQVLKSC
ABCB6 inh 2 = inhibitors of human ABC transporter ABCB6; 0.19% of 360,000 active; K562-ABCB6 porphyrin accumulation, flow cytometry, 1 h; hits give low values; Q9NP58; fluorescence ratio to DMSO, % at 10 µM;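 active = fluorescence ratio to DMSO below 75%, the collection mean minus 3 SD; inconclusive = too few cells collected in the well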;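 also: signal is porphyrin accumulated inside mitochondria; 100% equals median channel fluorescence of DMSO control wells; lower ratio means ABCB6 inhibition with less porphyrin fluorescence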
MLLE-PAM2 inh = inhibitors of microRNA-mediated deadenylation, human PABP1 MLLE binding. P11940. GST-MLLE / FITC-PAM2 fluorescence polarization. inhibition, % at 20 µM. 0.36% of 360,000 active. AID 588489; in the data active = inhibition above about 35%, passing the limit was not always enough;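 also: plate controls were DMSO wells with GST-MLLE for no effect and wells lacking GST-MLLE protein for full effect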
* hit, by the source's call. Unless noted, no rule for the calls is given here.

Screening Cc1cc(C)nc(SCNC(=O)c2ccccc2)n1 returned PABP polyA inh inactive, AI-2 QS mod 14.1, eIF4H inh 3.3, PHOSPHO1 block -4.7, ABCB6 inh 2 99.0 and MLLE-PAM2 inh 43.1*.
Screening CCCCC(=O)NNC(=S)NC(=O)CCC returned PABP polyA inh inactive, AI-2 QS mod 22.0, eIF4H inh 13.3, PHOSPHO1 block -4.4, ABCB6 inh 2 92.0 and MLLE-PAM2 inh 3.6.
For CCCCC(=O)N(C)c1c(C)nc2ccc(C(=O)N3CCNC(=O)C3)cn12 the results were ABCB6 inh 2 96.0 and MLLE-PAM2 inh -5.2.
For Cc1[nH]c2ccc(-c3n[nH]c(=S)n3C)cc2c1C the results were PABP polyA inh inactive, AI-2 QS mod 15.7, eIF4H inh -9.8, PHOSPHO1 block 98.1*, ABCB6 inh 2 104.0 and MLLE-PAM2 inh 8.1.
CC(NC(=O)C1CCN(CCOc2ccc(Cl)cc2)CC1)c1cccc2ccccc12 (centres undefined) was read as ABCB6 inh 2 93.0 and MLLE-PAM2 inh 2.0.
CNc1sc(C(=O)c2ccccc2F)c(N)c1-c1nc2ccccc2s1 was read as PABP polyA inh inactive, AI-2 QS mod 10.3, eIF4H inh 12.8, PHOSPHO1 block 32.2, ABCB6 inh 2 105.0 and MLLE-PAM2 inh 41.2*.
For Cc1ccc(S(=O)(=O)Cc2ccc(C(=O)N3CCc4ccccc4C3)o2)cc1 the results were PABP polyA inh active, AI-2 QS mod 23.7, eIF4H inh 89.5*, PHOSPHO1 block 10.6, ABCB6 inh 2 99.0 and MLLE-PAM2 inh 7.3.
Cc1cc(C)nc(SCc2ccc(C(=O)N/N=C/c3cccc(O)c3O)cc2)n1 was read as PABP polyA inh active, AI-2 QS mod inconclusive, eIF4H inh 97.4*, PHOSPHO1 block 15.8, ABCB6 inh 2 102.0 and MLLE-PAM2 inh 7.1.
Screening Cc1cc(SCNC(=O)c2ccccc2)nc(C(C)C)n1 returned PABP polyA inh inactive, AI-2 QS mod 26.6, eIF4H inh -7.2, PHOSPHO1 block -3.2, ABCB6 inh 2 91.0 and MLLE-PAM2 inh 41.2*.
C=CCC1(CC=C)CCCN1C(=O)c1cc(COc2cncc(Cl)c2)on1 was read as PABP polyA inh inactive, AI-2 QS mod 29.3, eIF4H inh -2.5, PHOSPHO1 block 65.8*, ABCB6 inh 2 91.0 and MLLE-PAM2 inh 1.3.
`COCc1cc(=O)[nH]c(=S)[nH]1` gave PABP polyA inh inactive, AI-2 QS mod 15.1, eIF4H inh 0.6, PHOSPHO1 block -2.2, ABCB6 inh 2 99.0 and MLLE-PAM2 inh 40.4*.
Screening O=C(NCc1cccnc1)/C(=C/c1ccco1)NC(=O)c1ccccc1 returned PABP polyA inh inactive, AI-2 QS mod 6.1, eIF4H inh -9.3, PHOSPHO1 block 23.8, ABCB6 inh 2 114.0 and MLLE-PAM2 inh 15.1.
Screening COc1ccc(CNC(=O)c2sc(=S)n(-c3ccc(OC)cc3)c2N)cc1 returned PABP polyA inh inactive, AI-2 QS mod 7.8, eIF4H inh 0.3, PHOSPHO1 block 95.4*, ABCB6 inh 2 100.0 and MLLE-PAM2 inh 26.8.
`COc1cccc(NC(=S)Nc2cc(C)cc(C)n2)c1` gave PABP polyA inh inactive, AI-2 QS mod 17.1, eIF4H inh -4.5, PHOSPHO1 block -5.9, ABCB6 inh 2 93.0 and MLLE-PAM2 inh 45.3*.
For CC(=O)Nc1ccc(CN(C)c2c(C)nc3ccc(C(=O)NCCCN4CCCC4=O)cn23)cc1 the results were ABCB6 inh 2 100.0 and MLLE-PAM2 inh 1.8.
For Cc1ccc(NC(=S)NCCN(C2CCCCC2)C2CCCC2)cc1C the results were PABP polyA inh active, AI-2 QS mod 35.4, eIF4H inh active, PHOSPHO1 block 11.3, ABCB6 inh 2 93.0 and MLLE-PAM2 inh 2.1.
For O=C(NC1CCCCC1)C1c2ccccc2OCC(=O)N1Cc1cccnc1 (centres undefined) the results were ABCB6 inh 2 99.0.
O=C(Cc1n[nH]c(=O)c2ccccc12)NCc1ccccc1 was read as PABP polyA inh inactive, AI-2 QS mod -1.5, eIF4H inh -1.2, PHOSPHO1 block 8.2, ABCB6 inh 2 92.0 and MLLE-PAM2 inh -11.1.
